Test results published in PubChem BioAssay (Tox21).
A number with no mark means an inactive call. Records with an inconclusive call do not appear. Entries that show only a call come without a potency. Calls of active or inactive are those of the source. Unless noted, calls follow the shape of the dose curve; as a rule, active = well fitted curve in the direction sought with a large enough effect in the repeat runs; inconclusive = weak or mixed curves; inactive = no such curve, though single readings can be large; an effect the other way counts as inactive or inconclusive.

Experiments:
[1] = target: Thyrotropin-releasing hormone receptor (Homo sapiens) (UniProt P34981); assay: qHTS assay to identify small molecule agonists of the thyrotropin-releasing hormone receptor (TRHR) signaling pathway (AID 1346891; calls by dose curve;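 also: HEK293 cells expressing TRHR with calcium dye readout; series mostly up to about 58 µM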)
Summary of the method: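 Overnight-plated (18 h, 37 °C, 5% CO2) TRHR-Hek293 cells; 2 h calcium dye at 37 °C; compound in DMSO; 3-min kinetic fluorescence read.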

[2] = Human pregnane X receptor (PXR) small molecule agonists, qHTS cell viability counter screen (AID 1346977); also: nearly all actives have a fitted effect of over 50% in size; also: potency is read from the fitted curve at half-maximal effect
Summary of the method: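 After a 5hr pre-incubation, PXR-Luc HepG2 cells received compounds plus positive control in DMSO and were kept 24hr at 37C. Cell viability was quantified by fluorescence from CellTiter-Fluor added for the final hour.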

[3] = Caspase-3/7 induction in HepG2 cells by small molecules, qHTS assay (AID 1346978); also: nearly all actives have a fitted effect of over 15% in size
Summary of the method: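 Caspase-3/7 induction was measured by Caspase-Glo 3/7 luminescence (30 min, room temperature) after a 17 hr compound exposure of wild-type HepG2 cells seeded at 2,000 per well and pre-incubated 5 hr.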

[4] = Caspase-3/7 induction in CHO-K1 cells by small molecules, qHTS cell viability counter screen (AID 1346979); also: nearly all actives have a fitted effect of over 35% in size
Summary of the method: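 Multiplexed with Caspase-Glo 3/7 in CHO-K1 cells, this counter screen added CellTiter-Fluor after 16hr of compound exposure and recorded fluorescence 1hr later.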

[5] = Caspase-3/7 induction in CHO-K1 cells by small molecules, qHTS assay (AID 1346980); also: nearly all actives have a fitted effect of over 15% in size
Summary of the method: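 Luminescent Caspase-Glo 3/7 read (30min, room temperature) quantified apoptosis induction. Cells were wild-type CHO-K1, treated with compound for 17hr at 37 C and 5% CO2.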

[6] = Caspase-3/7 induction in HepG2 cells by small molecules, qHTS cell viability counter screen (AID 1346981); also: series mostly up to about 92 µM; nearly all actives have a fitted effect of over 30% in size
Summary of the method: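 In this quantitative HTS counter screen, compounds delivered in DMSO were left on unmodified HepG2 cells for 16 hr at 37 C. Viability was then determined fluorometrically with CellTiter-Fluor, in parallel with caspase-3/7 induction in the same wells.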

[7] = target: Nuclear receptor subfamily 1 group I member 2 (Homo sapiens) (UniProt O75469); assay: Human pregnane X receptor (PXR) small molecule agonists, qHTS assay (AID 1346982); also: nearly all actives have a fitted effect of over 35% in size; also: potency is read from the fitted curve at half-maximal effect
Summary of the method: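 Reporter HepG2 cells expressing PXR-Luc are cultured in charcoal-stripped FBS (5%), treated with compounds for 24 hr at 37 C, and assayed by ONE-Glo luminescence after 30 min at room temperature.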

[8] = target: Cytochrome P450 2D6 (Homo sapiens) (UniProt P10635); assay: Cytochrome P450 Family 2 Subfamily D Member 6 (CYP2D6) small molecule antagonists: luciferase reporter qHTS assay (AID 1671196); also: nearly all actives have a fitted effect of over 50% in size; also: potency is read from the fitted curve at half-maximal effect
Summary of the method: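 Test chemicals meet CYP2D6 plus proluciferin substrate (10 min, RT); NADPH regenerating solution then drives turnover for 1 h. Detection reagent halts the reaction; luminescence measured after 20 min.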

[9] = target: Voltage-gated inwardly rectifying potassium channel KCNH2 (Homo sapiens) (UniProt Q12809); assay: Human Ether-a-go-go-Related Gene (hERG) channel small molecule antagonists: fluorescence cell-based qHTS assay (AID 1671200); also: nearly all actives have a fitted effect of over 50% in size; also: potency is read from the fitted curve at half-maximal effect
Summary of the method: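 Cell line hERG-U2OS; dye FluxOR II, 1 h RT dark; Tl+ stimulus; ex 480/em 540 nm, read each second for 2 min.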

[10] = target: Cytochrome P450 2C19 (Homo sapiens) (UniProt P33261); assay: Cytochrome P450 Family 2 Subfamily C Member 19 (CYP2C19) small molecule antagonists: luciferase reporter qHTS assay (AID 1671197); also: nearly all actives have a fitted effect of over 65% in size; also: potency is read from the fitted curve at half-maximal effect
Summary of the method: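 First, compounds are pinned into enzyme-substrate mix and held 10 min at room temperature. Second, NADPH regeneration solution is added and plates incubate 1 h at 37C. Third, detection reagent is added and luminescence read after 20 min.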

[11] = target: Cytochrome P450 2C9 (Homo sapiens) (UniProt P11712); assay: Cytochrome P450 Family 2 Subfamily C Member 9 (CYP2C9) small molecule antagonists: luciferase reporter qHTS assay (AID 1671198); also: nearly all actives have a fitted effect of over 50% in size; also: potency is read from the fitted curve at half-maximal effect
Summary of the method: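 Enzyme-substrate mix preincubated with compound 10 min at room temperature; reaction started with NADPH regeneration solution, 1 h 37C. Luminescent luciferin product read after 20 min detection reagent.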

[12] = target: Cytochrome P450 3A4 (Homo sapiens) (UniProt P08684); assay: Cytochrome P450 Family 3 Subfamily A Member 4 (CYP3A4) small molecule antagonists: luciferase reporter qHTS assay (AID 1671201); also: nearly all actives have a fitted effect of over 50% in size; also: potency is read from the fitted curve at half-maximal effect
Summary of the method: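 Room-temperature assay throughout: 10 min compound–enzyme/substrate preincubation, 1 h reaction after NADPH regeneration solution, 20 min detection. Luciferin formed from proluciferin substrate is quantified by luminescence.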

[13] = target: Cytochrome P450 1A2 (Homo sapiens) (UniProt P05177); assay: Cytochrome P450 Family 1 Subfamily A Member 2 (CYP1A2) small molecule antagonists: luciferase reporter qHTS assay (AID 1671199); also: nearly all actives have a fitted effect of over 50% in size; also: potency is read from the fitted curve at half-maximal effect
Summary of the method: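 Steps: enzyme-substrate mix dispensed; test compounds and furafylline control pinned in; 10 min room temperature; NADPH regeneration solution added, 1 h; reaction stopped with luciferin detection reagent; luminescence read after 20 min.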

[14] = target: Nuclear receptor subfamily 1 group I member 2 (Rattus norvegicus) (UniProt Q9R1A7); assay: Rat pregnane X receptor (rPXR) activation by small molecules, qHTS assay (AID 1346983); details: rPXR luciferase reporter cells, One-Glo luminescence, 24 h; max activation: active compounds read high; also: nearly all actives have a fitted effect of over 20% in size; also: potency is read from the fitted curve at half-maximal effect
Summary of the method: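 Luminescent readout (One-Glo luciferase, 30 min room temperature) followed 24 hr compound treatment at 37 C of rPXR cells plated 2,000 per well and preincubated 5hr; qHTS format with compounds delivered in DMSO.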

[15] = target: Nuclear receptor subfamily 1 group I member 2 (Homo sapiens) (UniProt O75469); assay: CYP3A4 induction through human pregnane X receptor (PXR) by small molecules, qHTS assay (AID 1346984); also: nearly all actives have a fitted effect of over 40% in size
Summary of the method: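 Induction measured in HepG2-based DPX-2 cells co-expressing human PXR and a CYP3A4 promoter-driven luciferase. After a 24-hour compound exposure, cells received CYP3A4 luciferin substrate at 3uM final for 3 hours, and light output was then recorded.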

[16] = target: Nuclear receptor subfamily 1 group I member 2 (Homo sapiens) (UniProt O75469); assay: Human pregnane X receptor (PXR) activation by small molecules, qHTS assay (AID 1346985); also: nearly all actives have a fitted effect of over 40% in size; also: potency is read from the fitted curve at half-maximal effect
Summary of the method: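 DPX-2 cells (HepG2 co-transfected with a PXR response element and a CYP3A4-promoter luciferase construct) were seeded at 2,000 per well, rested 5 hr at 37C, then exposed to DMSO-dissolved compounds for 24 hr. Activation was read as luciferase luminescence.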

Cytochrome P450 1A2 (Homo sapiens), sequence (P05177 whole entry, looked up): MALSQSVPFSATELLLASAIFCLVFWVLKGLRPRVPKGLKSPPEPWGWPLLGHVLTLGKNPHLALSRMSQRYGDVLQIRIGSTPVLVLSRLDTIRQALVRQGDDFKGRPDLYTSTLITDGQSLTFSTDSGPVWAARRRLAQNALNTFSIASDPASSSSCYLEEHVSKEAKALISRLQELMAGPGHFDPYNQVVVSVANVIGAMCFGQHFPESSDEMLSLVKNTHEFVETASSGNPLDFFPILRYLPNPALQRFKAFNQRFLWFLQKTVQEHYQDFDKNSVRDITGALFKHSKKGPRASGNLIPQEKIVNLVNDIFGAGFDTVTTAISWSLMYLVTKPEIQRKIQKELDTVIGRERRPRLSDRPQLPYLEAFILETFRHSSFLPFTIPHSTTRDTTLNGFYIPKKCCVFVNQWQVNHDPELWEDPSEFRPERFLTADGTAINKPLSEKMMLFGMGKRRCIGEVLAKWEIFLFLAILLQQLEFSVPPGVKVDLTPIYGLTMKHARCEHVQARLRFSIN
Nuclear receptor subfamily 1 group I member 2 (Homo sapiens), sequence (O75469 whole entry, looked up): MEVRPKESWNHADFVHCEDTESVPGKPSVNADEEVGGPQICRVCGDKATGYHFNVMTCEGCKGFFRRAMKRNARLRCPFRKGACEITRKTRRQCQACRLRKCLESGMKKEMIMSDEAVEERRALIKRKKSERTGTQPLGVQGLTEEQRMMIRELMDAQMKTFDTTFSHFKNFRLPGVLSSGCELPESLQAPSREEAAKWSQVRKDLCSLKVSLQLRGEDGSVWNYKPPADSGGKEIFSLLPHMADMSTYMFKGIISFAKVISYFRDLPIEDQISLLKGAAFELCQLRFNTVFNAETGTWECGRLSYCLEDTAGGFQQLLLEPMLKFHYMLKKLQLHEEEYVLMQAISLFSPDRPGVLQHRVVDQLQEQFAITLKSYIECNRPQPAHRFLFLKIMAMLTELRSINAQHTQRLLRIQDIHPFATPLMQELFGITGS
Cytochrome P450 3A4 (Homo sapiens), sequence (P08684 whole entry, looked up): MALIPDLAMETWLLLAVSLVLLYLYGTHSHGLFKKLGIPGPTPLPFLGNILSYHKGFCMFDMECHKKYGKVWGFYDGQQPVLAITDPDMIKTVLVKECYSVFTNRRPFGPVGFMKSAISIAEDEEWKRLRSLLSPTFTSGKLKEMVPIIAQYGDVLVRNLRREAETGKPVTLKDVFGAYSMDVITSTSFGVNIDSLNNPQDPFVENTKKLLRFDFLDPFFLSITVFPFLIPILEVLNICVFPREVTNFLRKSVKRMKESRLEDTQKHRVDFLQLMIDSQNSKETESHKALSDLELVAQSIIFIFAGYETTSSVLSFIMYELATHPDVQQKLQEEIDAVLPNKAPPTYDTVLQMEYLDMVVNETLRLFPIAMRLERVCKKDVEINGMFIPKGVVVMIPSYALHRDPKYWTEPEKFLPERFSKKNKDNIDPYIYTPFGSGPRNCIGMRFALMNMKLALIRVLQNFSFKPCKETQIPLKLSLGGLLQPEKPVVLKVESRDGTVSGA
Nuclear receptor subfamily 1 group I member 2 (Rattus norvegicus), sequence (Q9R1A7 whole entry, looked up): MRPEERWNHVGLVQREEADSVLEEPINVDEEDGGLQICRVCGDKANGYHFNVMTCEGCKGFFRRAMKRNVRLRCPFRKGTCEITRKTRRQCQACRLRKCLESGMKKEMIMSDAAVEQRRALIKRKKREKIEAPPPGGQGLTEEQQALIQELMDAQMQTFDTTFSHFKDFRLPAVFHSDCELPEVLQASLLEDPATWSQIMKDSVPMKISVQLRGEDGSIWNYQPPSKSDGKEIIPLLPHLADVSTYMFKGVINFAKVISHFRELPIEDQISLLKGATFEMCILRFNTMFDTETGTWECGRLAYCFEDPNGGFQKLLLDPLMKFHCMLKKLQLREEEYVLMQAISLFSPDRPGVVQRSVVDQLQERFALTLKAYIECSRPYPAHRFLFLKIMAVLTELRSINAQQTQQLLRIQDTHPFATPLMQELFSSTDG
Cytochrome P450 2C19 (Homo sapiens), sequence (P33261 whole entry, looked up): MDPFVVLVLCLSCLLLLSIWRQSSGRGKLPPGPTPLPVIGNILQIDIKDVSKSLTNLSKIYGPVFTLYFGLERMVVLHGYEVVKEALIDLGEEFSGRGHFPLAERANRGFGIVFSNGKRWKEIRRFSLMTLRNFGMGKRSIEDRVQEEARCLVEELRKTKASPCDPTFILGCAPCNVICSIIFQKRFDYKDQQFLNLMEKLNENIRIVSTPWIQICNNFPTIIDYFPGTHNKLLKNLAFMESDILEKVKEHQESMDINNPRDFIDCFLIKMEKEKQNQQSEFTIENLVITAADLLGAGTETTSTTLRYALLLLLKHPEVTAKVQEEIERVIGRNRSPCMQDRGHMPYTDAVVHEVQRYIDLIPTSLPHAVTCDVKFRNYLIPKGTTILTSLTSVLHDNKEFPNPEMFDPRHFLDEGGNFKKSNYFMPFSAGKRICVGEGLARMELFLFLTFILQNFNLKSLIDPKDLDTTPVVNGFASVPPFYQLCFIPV
Cytochrome P450 2C9 (Homo sapiens), sequence (P11712 whole entry, looked up): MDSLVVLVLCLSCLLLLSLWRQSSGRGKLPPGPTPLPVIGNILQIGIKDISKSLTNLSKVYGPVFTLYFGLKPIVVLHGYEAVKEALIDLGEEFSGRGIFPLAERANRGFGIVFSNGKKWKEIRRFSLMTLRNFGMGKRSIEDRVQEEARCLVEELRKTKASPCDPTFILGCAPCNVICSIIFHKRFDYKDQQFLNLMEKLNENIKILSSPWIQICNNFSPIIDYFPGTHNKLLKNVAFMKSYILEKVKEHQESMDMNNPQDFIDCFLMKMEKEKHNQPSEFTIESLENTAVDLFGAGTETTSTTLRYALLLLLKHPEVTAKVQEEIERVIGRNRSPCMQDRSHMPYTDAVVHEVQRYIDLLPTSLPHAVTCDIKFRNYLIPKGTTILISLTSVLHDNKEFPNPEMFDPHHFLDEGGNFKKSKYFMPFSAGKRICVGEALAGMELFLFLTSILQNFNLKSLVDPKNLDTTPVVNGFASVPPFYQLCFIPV
Thyrotropin-releasing hormone receptor (Homo sapiens), sequence (P34981 whole entry, looked up): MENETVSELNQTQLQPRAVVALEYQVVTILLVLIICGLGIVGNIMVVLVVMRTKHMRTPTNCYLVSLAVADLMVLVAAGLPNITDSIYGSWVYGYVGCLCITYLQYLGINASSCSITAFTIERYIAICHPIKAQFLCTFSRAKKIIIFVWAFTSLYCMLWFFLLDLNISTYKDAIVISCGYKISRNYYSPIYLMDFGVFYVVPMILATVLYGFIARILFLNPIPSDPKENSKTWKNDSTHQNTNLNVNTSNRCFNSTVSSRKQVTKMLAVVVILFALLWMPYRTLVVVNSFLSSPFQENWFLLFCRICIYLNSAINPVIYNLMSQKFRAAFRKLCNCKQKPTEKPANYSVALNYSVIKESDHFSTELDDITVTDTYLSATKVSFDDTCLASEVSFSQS
Voltage-gated inwardly rectifying potassium channel KCNH2 (Homo sapiens), sequence (Q12809 whole entry, looked up): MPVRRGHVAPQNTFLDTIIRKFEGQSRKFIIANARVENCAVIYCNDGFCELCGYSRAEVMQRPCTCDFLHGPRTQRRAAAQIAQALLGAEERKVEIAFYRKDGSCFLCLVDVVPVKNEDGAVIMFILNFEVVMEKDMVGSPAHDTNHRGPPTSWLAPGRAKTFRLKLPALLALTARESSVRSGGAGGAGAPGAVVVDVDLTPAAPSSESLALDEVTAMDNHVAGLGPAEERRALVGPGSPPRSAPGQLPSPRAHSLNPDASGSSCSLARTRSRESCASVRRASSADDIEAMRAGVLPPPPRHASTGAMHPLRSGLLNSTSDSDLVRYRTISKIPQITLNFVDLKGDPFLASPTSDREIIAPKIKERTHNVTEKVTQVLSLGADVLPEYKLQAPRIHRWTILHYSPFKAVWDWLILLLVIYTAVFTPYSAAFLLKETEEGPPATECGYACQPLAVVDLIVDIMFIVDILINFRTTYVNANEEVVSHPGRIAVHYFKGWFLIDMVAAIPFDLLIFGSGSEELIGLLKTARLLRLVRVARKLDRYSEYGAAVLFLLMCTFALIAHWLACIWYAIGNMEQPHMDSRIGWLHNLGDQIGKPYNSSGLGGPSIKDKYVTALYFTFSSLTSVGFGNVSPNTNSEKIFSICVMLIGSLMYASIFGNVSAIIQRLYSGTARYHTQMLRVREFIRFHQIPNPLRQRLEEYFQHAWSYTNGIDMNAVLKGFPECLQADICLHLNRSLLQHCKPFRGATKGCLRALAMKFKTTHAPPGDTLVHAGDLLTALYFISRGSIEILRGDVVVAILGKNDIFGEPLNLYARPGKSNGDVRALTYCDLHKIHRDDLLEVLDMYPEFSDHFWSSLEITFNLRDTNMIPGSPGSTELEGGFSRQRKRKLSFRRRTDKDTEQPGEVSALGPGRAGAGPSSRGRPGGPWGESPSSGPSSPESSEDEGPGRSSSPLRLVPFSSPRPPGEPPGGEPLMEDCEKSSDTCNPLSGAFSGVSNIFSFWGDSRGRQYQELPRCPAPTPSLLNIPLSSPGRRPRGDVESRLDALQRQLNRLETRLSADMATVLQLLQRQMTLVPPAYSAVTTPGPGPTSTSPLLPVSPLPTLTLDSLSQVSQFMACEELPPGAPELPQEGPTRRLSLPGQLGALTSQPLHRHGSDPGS
Cytochrome P450 2D6 (Homo sapiens), sequence (P10635 whole entry, looked up): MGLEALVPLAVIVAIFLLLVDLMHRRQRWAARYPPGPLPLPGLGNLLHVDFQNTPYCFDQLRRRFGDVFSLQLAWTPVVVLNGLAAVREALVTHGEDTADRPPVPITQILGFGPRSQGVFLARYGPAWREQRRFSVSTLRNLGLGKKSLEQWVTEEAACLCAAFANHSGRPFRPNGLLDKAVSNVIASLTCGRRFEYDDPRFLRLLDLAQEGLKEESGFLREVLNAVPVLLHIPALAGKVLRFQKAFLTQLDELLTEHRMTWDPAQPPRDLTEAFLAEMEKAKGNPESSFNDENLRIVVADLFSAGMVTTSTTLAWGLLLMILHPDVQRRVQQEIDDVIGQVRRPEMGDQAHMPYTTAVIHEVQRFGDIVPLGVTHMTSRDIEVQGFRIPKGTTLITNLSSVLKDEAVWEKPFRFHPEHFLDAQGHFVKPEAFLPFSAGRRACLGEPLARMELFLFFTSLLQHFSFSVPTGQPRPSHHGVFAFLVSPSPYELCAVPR

SMILES | Potency [1] | Potency [2] | Potency [3] | Potency [4] | outcome [5] | Potency [6] | Potency [7] | Potency [8] | Potency [9] | Potency [10] | Potency [11] | Potency [12] | Potency [13] | max activation [14] [%] | Potency [15] | Potency [16] | Potency [14]
CC1(C)C(=O)N(Cl)C(=O)N1Br | inactive | inactive | inactive | inactive | inactive | inactive | inactive | inactive | inactive | – | – | – | – | – | – | – | –
NCCCN1CCN(CCCN)CC1 | inactive | inactive | inactive | inactive | inactive | inactive | inactive | – | inactive | inactive | inactive | inactive | – | – | – | – | –
CC(C)C(=O)OCC(C)(C)C(O)C(C)C (configuration not stated) | inactive | inactive | inactive | inactive | inactive | inactive | inactive | inactive | inactive | inactive | inactive | inactive | – | – | – | – | –
C=CC1CO1 (configuration not stated) | inactive | inactive | inactive | inactive | inactive | inactive | inactive | inactive | inactive | inactive | inactive | inactive | – | – | – | – | –
CC(C)Nc1nc(N)nc(Cl)n1 | inactive | inactive | inactive | inactive | inactive | inactive | inactive | inactive | – | inactive | – | inactive | – | – | – | – | –
CC(Oc1c(Cl)cccc1Cl)C1=NCCN1 (configuration not stated) | inactive | inactive | inactive | inactive | inactive | inactive | – | 4.9 µM (active) | – | – | – | – | 12.9 µM (active) | – | – | – | –
CCCCCOc1ccc(C2SC(=O)NC2=O)cc1OCC (configuration not stated) | inactive | inactive | inactive | inactive | inactive | inactive | 29.8 µM (active) | inactive | inactive | inactive | 9.77 µM (active) | – | – | – | – | – | –
CC/C=C\CCOC(=O)C(C)C | inactive | inactive | inactive | inactive | inactive | inactive | inactive | inactive | inactive | inactive | – | – | inactive | – | – | – | –
CCCCNc1cc(C(=O)O)cc(S(N)(=O)=O)c1Oc1ccccc1 | inactive | inactive | inactive | inactive | inactive | inactive | – | – | inactive | – | – | – | – | – | – | – | –
CC(CNC1CCCCC1)OC(=O)c1ccccc1 (configuration not stated) | inactive | inactive | inactive | inactive | inactive | inactive | – | – | inactive | – | – | – | – | – | – | – | –
ICCc1ccccc1 | inactive | inactive | inactive | inactive | inactive | inactive | 59.9 µM (active) | 6.95 µM (active) | inactive | 78 µM (active) | – | inactive | – | – | – | – | –
CC/C=C\CCOC(=O)CCCCC | inactive | inactive | inactive | inactive | inactive | inactive | inactive | inactive | inactive | – | inactive | inactive | – | – | – | – | –
CCCCNc1ccc(C(=O)OCCN(CC)CC)cc1 | inactive | inactive | inactive | inactive | inactive | inactive | – | 3.89 µM (active) | – | inactive | – | inactive | – | – | – | – | –
Cc1cc(S(=O)(=O)O)c(N)cc1Cl | inactive | inactive | inactive | inactive | inactive | inactive | inactive | – | inactive | 80.5 µM (active) | 28.6 µM (active) | inactive | inactive | – | – | – | –
C[C@]12C(=O)OC(=O)[C@H]1[C@H]1C=C[C@@H]2C1 | inactive | inactive | inactive | inactive | inactive | inactive | inactive | inactive | – | inactive | inactive | inactive | – | – | – | – | –
Cc1ccc(C)c(N)c1 | inactive | inactive | inactive | inactive | inactive | inactive | inactive | 20 µM (active) | – | 7.11 µM (active) | – | 3.56 µM (active) | – | – | – | – | –
CCOC(=O)NCCC[Si](OCC)(OCC)OCC | inactive | inactive | inactive | inactive | inactive | inactive | inactive | inactive | inactive | inactive | inactive | 39.9 µM (active) | – | – | – | – | –
O=C(O)C(=O)Cc1c[nH]c2ccccc12 | inactive | inactive | inactive | inactive | inactive | inactive | 30.6 µM (active) | 28.3 µM (active) | inactive | 79.6 µM (active) | 39.9 µM (active) | inactive | – | – | – | – | –
CCCC(CCC)(C(=O)OCC)C(=O)OCC | inactive | inactive | inactive | inactive | inactive | inactive | inactive | inactive | inactive | inactive | – | inactive | – | – | – | – | –
CCCCOc1cc(C(=O)NCCN(CC)CC)c2ccccc2n1 | inactive | 21.1 µM (active) | inactive | – | inactive | – | – | 13.8 µM (active) | 5.35 µM (active) | 34.7 µM (active) | inactive | – | – | -1.11 | – | – | –
O=S(=O)(O)C(F)(F)F | inactive | inactive | inactive | inactive | – | inactive | inactive | – | – | inactive | inactive | – | inactive | – | – | – | –
Cc1c(C(=O)NCCO)[n+](=O)c2ccccc2n1[O-] | inactive | inactive | inactive | inactive | – | inactive | inactive | inactive | – | inactive | inactive | inactive | – | -3.05 | inactive | inactive | –
CCC(=O)O[C@]1(C(=O)SCF)[C@H](C)C[C@H]2[C@@H]3C[C@H](F)C4=CC(=O)C=C[C@]4(C)[C@@]3(F)[C@@H](O)C[C@@]21C | inactive | inactive | – | inactive | inactive | inactive | 0.473 µM (active) | inactive | inactive | inactive | 4.9 µM (active) | – | inactive | – | inactive | 0.447 µM (active) | 1.58 µM (active)
